# UHRF1 MBD2 ctr = UHRF1 methyl-DNA binding inhibition. Q96T88. UHRF1 binding to methylated oligo, TR-FRET. inhibition, % at 4.4 µM. 370,000 tested, 0.75% active. AID 687016; in the data active means inhibition above about 21%;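 further: UHRF1 SRA domain binding a hemimethylated CpG hairpin DNA probe; 0% = median of test compound wells and 100% = reference inhibitor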
# LEDGF integ inh = blocks HIV-1 LEDGF/p75-dependent DNA integration; inhibition, % at 3.7 µM; 370,000 tested, 0.64% active; TR-FRET IN-LEDGF/p75 DNA integration, Eu/Cy5;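 active means inhibition above the screen-wide mean plus 3 SD, cut at about 13% in these data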;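 further: signal is the Cy5 over europium emission ratio at 671 and 618 nm; 0% = plate median of compound wells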
# MBD2 inh = inhibitors of human MBD2 binding to methylated oligonucleotide; inhibition, % at 4.4 µM; 370,000 tested, 0.31% active; TR-FRET; Q9UBB5; in the data active means inhibition above about 13%
# PG9 binder = small molecules binding HIV-1 gp120 antibody PG9. TR-FRET gp120-PG9 antibody binding. AID 624416. 360,000 tested, 0.43% active. inhibition, % at 6.7 µM; in the data active means inhibition above about 8.5%
# rCAG binder = molecules binding r(CAG) RNA repeats. r(CAG) RNA repeat, TO-PRO-1 dye displacement fluorescence. inhibition, % at 3 µM. 370,000 tested, 1.3% active;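 active means inhibition above the plate cutoff, the mean of all test compounds on that plate plus 3 SD, cut at about 35% in these data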;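 further: 0% = DMSO alone and 100% = 100 µM mitoxantrone as full dye displacement; higher means more dye released from RNA so lower well fluorescence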
# DNMT1 inh = inhibitors of human DNMT1. DNMT1 molecular beacon, Hinp1I cleavage, fluorescence. inhibition (reported as % activation of signal), % at 10 µM. 360,000 tested, 0.83% active. AID 588458; in the data active means inhibition above about 50%
# Target sequence (P26358 504-1616 limits assumed): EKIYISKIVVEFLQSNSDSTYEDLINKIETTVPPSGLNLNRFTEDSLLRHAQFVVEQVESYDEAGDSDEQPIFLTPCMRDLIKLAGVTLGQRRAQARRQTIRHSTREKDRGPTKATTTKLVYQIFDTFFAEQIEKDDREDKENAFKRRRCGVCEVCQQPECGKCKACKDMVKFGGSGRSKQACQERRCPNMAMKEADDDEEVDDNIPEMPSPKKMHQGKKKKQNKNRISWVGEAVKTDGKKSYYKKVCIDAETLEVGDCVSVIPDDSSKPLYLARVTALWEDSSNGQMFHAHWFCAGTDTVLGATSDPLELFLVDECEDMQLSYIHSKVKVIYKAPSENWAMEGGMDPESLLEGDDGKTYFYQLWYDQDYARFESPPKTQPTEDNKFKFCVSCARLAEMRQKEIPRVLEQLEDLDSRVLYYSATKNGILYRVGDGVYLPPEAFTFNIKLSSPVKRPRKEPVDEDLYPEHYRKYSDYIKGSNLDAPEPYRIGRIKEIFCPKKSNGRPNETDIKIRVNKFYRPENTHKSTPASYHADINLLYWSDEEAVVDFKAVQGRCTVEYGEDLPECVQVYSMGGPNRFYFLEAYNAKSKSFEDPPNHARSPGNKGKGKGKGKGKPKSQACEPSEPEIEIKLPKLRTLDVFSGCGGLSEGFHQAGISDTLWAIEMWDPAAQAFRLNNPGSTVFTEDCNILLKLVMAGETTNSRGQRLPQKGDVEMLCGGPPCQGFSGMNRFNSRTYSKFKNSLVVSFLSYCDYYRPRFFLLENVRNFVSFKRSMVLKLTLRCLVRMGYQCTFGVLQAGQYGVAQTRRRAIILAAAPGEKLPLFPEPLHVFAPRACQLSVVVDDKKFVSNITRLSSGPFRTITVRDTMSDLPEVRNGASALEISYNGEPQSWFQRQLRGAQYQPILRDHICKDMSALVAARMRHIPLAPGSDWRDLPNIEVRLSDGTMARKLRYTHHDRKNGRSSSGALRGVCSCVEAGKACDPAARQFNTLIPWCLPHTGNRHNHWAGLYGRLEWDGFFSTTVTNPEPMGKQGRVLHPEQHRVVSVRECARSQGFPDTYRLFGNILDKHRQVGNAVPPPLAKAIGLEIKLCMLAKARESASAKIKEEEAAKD
# DNMT1 interf DR = counter-screen for DNMT1 inhibitors: spectral interference, dose response | shares compounds with DNMT1 inh | molecular beacon fluorescence | IC50, µM | 200 tested, under 10 active | AID 602382; call rule not given here
# DNMT1 confirm = DNMT1 inhibition confirmation, single concentration. shares compounds with DNMT1 inh. DNMT1 molecular beacon HinP1I cleavage, fluorescence. inhibition, % at 10 µM. 2,300 tested, 8% active. AID 602385;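 active means average inhibition of at least 30% in the single-concentration confirmation test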
# Beacon interf = shows spectral interference in the DNMT1 beacon assay; 2,300 tested, 1% active; shares compounds with DNMT1 inh; activation (fluorescence interference), % at 10 µM; DNMT1 molecular beacon spectral interference counterscreen, fluorescence 485/520; AID 602387;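 active means activation of at least 30% at 10 µM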;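 further: DNMT1 catalytic domain with a HinP1I cleavage step and a FAM/dabcyl DNA beacon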
# * marks the source's active call; other numbers are inactive results; . = not tested or not shown. Shown are actives, neighbours in structure and some others; about 3.5% of the full set was active somewhere.
SMILES,UHRF1 MBD2 ctr,LEDGF integ inh,MBD2 inh,PG9 binder,rCAG binder,DNMT1 inh,DNMT1 confirm,Beacon interf,others
COc1cc(NC(=O)c2ccc(-c3cccnc3)c3ccoc23)cc(OC)c1OC,1,3,6,0,2,1,.,.,
Cc1ccccc1N(C(=O)Cc1ccsc1)C(C(=O)NC1CCCCC1)c1ccc(F)cc1 (stereo not given),0,-5,1,-2,-3,59*,1,1,
CN(C)S(=O)(=O)N(CC(=O)N(Cc1ccccc1)Cc1ccccc1)c1ccccc1,0,4,1,0,1,56*,3,4,
CCc1ccc(/C(C)=N/NC(=O)CNC(=O)/C=C/c2ccco2)cc1,.,.,.,.,.,92*,69*,-6,DNMT1 interf DR=>99
O=C(Nc1cc2nn(-c3ccccc3)nc2cc1Cl)c1ccco1,2,-1,-2,-2,2,75*,0,-5,
Cc1cccc(C(=O)N[C@H](C(=O)OCc2cc(=O)n3c(n2)sc2ccccc23)C(C)C)c1,20,4,12,-2,16,98*,3,1,
O=C(Nc1cccc(Cl)c1)c1nc[nH]c1C(=O)NCCCNC(=O)c1[nH]cnc1C(=O)Nc1cccc(Cl)c1,-3,-2,1,0,6,61*,2,-3,
COC(=O)[C@]12C[C@H](CC(=O)N3CCN(C(=O)c4ccco4)CC3)C(=O)N(CCC3=CCCCC3)C1=C[C@H](C(C)(C)C)O[C@@H]2C,0,0,6,-1,2,.,.,.,
COC(=O)c1cc(Br)c(=O)n(-c2ccccc2OC)c1,7,-5,0,6,9,-3,.,.,
CN(CC(=O)Nc1cccc(F)c1)C(=O)CN1c2cccc3cccc(c23)S1(=O)=O,0,5,0,-1,32,53*,1,1,
COC1=C(Br)C(=O)c2nc(C)ccc2C1=O,39*,65*,6,-4,22,83*,41*,-8,DNMT1 interf DR=>99
O=c1nc(Nc2ccccc2)sc2ccc([N+](=O)[O-])cc12,3,-2,8,1,-1,57*,1,-3,
COC(=O)C1CN(Cc2ccc(F)cc2)CCS(=O)(=O)N1Cc1cn(Cc2ccccc2)nn1 (stereo not given),8,4,-1,.,0,.,.,.,
COc1ccc(O)c(-c2cc(-c3ccccc3[N+](=O)[O-])[nH]n2)c1,5,-5,4,-1,6,86*,3,6,
c1nc(NCC2CCOC2)c2cc(-c3ccc4c(c3)OCO4)ccc2n1 (stereo not given),0,1,-4,.,.,.,.,.,
CCOC(=O)N1C(=O)C[C@](Sc2ccc(OC)cc2)(C(=O)N2CCOCC2)[C@H]1c1ccc(OC)cc1,-3,-2,-6,.,0,.,.,.,
COc1ccccc1NC(=S)N=Nc1c(O)[nH]c2ccc(Br)cc12,-5,0,-1,0,10,89*,3,-3,
COc1ccc(CNC(=O)C2CC(C)=CCC2C(=O)O)cc1 (stereo not given),15,-2,3,0,-1,0,.,.,
Cc1ccc(NC(=S)N2CCC(NC(=O)c3ccc(F)cc3)CC2)cc1,1,3,-2,1,7,2,.,.,
CCOC(=O)CCCCC(=O)c1[nH]c(=O)[nH]c1CSCCO,-1,8,-3,-1,-2,1,.,.,
COc1ccc(S(=O)(=O)Nc2ccc(S(=O)(=O)Nc3cc(C)nc(C)n3)cc2)cc1OC,-2,2,-6,0,4,76*,3,4,
O=C(N/N=C/c1ccc([N+](=O)[O-])o1)c1cc(-c2ccc(-c3ccccc3)cc2)nc2ccccc12,1,-2,0,-2,23,79*,0,2,
CC1(C(=O)Nc2cccnc2)Cc2c(-c3ccc4c(c3)OCO4)ccnc2O1 (stereo not given),6,-4,4,-2,-1,1,.,.,
Cc1cc(=O)c(C(=O)Nc2cccc(N3CCCC3=O)c2)nn1-c1ccccc1F,1,-3,4,-1,-4,85*,1,3,
COc1cccc(-c2cccc(-c3nc(C(=O)NCCCN4CCOCC4)cc4c3[C@H](CCO)N(S(=O)C(C)(C)C)C4)c2)c1 (stereo not given in full),-2,-2,7,0,2,-2,.,.,
CSc1ccccc1NC(=O)c1noc2c1CCC2,11,4,6,-2,12,81*,6,1,
